Data as given in PubChem BioAssay (NCATS).
Several values for one entry are separate records, joined by “and”; a condition that tells them apart may be missing. Identical values can stand only once. Inconclusive results are not listed. Activity calls are given as the source filed them. Unless noted, the call rests on the fitted dose curve.

Experiments:
[1] = biological target: Estrogen receptor (Homo sapiens) (UniProt P03372); test: qHTS assay for small molecule antagonists of estrogen receptor alpha signaling (AID 588513; active means well fitted curve in the direction sought with a large enough effect in the signal ratio, with a control signal flat, not every such curve was filed as active; the % refers to the signal ratio; further: on the % scale 0 is the no-effect control and ±100 the full control effect)
Chain of Estrogen receptor (Homo sapiens) (P03372 whole entry, looked up): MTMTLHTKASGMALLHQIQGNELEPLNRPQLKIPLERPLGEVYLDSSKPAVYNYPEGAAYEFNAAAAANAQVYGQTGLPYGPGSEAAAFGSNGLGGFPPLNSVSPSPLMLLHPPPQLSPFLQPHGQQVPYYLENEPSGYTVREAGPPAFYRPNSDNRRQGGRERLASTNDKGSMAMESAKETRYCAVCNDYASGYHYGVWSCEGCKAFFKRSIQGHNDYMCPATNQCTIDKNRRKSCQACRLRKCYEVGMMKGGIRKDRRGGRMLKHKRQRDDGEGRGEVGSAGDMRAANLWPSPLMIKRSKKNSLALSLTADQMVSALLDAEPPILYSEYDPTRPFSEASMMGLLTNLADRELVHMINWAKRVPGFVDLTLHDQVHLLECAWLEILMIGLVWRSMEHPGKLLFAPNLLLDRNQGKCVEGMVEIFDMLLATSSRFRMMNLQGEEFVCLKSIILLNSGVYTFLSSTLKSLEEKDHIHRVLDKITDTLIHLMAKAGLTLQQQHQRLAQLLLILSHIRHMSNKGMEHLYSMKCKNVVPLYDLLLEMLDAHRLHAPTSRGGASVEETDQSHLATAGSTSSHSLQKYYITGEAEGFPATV
Summary of the method: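 Antagonist mode: inhibition of 0.5 nM 17-beta-estradiol-driven beta-lactamase reporter in HEK 293 ER-alpha-UAS-bla cells, 18 h at 37C, CCF4 readout after 2 h at RT. Normalised to estradiol and DMSO; titration fitted to Hill.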

[2] = biological target: Estrogen receptor (Homo sapiens) (UniProt P03372); test: qHTS assay for small molecule agonists of estrogen receptor alpha signaling (AID 588514); further: nearly all actives have a fitted effect of over 70% in size; further: potency means the concentration at half of the fitted maximal effect;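 on activation: 0% = vehicle only and 100% = reference agonist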
Summary of the method: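 Read-out: CCF4 fluorescence from a beta-lactamase reporter in ER-alpha-UAS-bla HEK 293 cells after 18 hrs of compound exposure at 37 C. Normalized to 20 nM 17-beta-estradiol (100%) and DMSO (0%).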

[3] = qHTS assay for small molecule antagonists of peroxisome proliferator-activated receptor delta signaling (AID 588535); conditions: HEK293T PPARd-UAS-bla, beta-lactamase FRET ratio, 18 h; 460 nm channel;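 further: cells co-treated with a PPAR-delta agonist as stimulator during compound exposure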
Summary of the method: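 Beta-lactamase reporter read-out (405 nm excitation, 460/530 nm emission) after CCF4 loading for 2 hrs at RT. HEK293T PPAR-delta-UAS-bla cells, 2% charcoal/dextran FBS, compounds for 18 hrs at 37 C. Hill fit gave IC50 and efficacy.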

[4] = biological target: Vitamin D3 receptor (Homo sapiens) (UniProt P11473); test: qHTS assay for small molecule agonists of vitamin D receptor signaling (AID 588543);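 further: 0% = DMSO basal and 100% = reference agonist control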
Chain of Vitamin D3 receptor (Homo sapiens) (P11473 whole entry, looked up): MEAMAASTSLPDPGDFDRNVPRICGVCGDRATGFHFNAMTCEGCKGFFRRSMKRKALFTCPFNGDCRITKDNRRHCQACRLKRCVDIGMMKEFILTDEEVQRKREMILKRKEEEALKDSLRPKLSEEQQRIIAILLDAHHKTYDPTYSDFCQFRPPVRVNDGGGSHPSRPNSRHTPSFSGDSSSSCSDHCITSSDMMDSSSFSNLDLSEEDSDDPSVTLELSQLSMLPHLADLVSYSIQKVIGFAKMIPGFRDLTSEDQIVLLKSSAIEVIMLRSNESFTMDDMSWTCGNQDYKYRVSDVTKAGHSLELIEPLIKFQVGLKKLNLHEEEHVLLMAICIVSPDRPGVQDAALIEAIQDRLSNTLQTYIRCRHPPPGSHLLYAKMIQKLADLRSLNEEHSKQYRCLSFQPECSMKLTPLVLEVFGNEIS
Summary of the method: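 Agonist-mode beta-lactamase reporter: HEK293T VDR-UAS-bla cells in charcoal-stripped 2% FBS, compound series 16 h 37 C, CCF4 2 h RT. EC50 from Hill fit, scaled against DMSO and 50 nM calcitriol control.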

[5] = qHTS assay for small molecule agonists of retinoid X receptor alpha signaling (AID 588544); conditions: HEK293T RXRa-UAS-bla, beta-lactamase reporter, 18 h; 530 nm emission;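 on activation: 0% = DMSO basal wells and 100% = reference agonist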
[6] = biological target: Retinoic acid receptor RXR-alpha (Homo sapiens) (UniProt P19793); test: as above
Chain of Retinoic acid receptor RXR-alpha (Homo sapiens) (P19793 whole entry, looked up): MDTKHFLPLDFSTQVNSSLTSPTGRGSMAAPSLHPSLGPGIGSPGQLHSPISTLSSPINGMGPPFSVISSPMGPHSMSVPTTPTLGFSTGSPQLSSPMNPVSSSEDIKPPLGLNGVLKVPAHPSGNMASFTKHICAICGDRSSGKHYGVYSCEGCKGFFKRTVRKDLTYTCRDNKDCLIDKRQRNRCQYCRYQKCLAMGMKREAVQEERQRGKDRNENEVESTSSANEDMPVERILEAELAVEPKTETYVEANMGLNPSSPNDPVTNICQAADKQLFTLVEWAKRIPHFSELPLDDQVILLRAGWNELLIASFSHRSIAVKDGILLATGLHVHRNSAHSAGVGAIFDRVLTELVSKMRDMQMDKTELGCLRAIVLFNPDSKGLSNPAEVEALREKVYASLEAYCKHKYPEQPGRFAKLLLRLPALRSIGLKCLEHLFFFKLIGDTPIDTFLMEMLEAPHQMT

[7] = biological target: Thyroid hormone receptor beta (Homo sapiens) (UniProt P10828); test: qHTS assay for small molecule agonists of thyroid hormone receptor beta signaling (AID 588545);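 further: 0% = DMSO only and 100% = 10 nM T3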
Chain of Thyroid hormone receptor beta (Homo sapiens) (P10828 whole entry, looked up): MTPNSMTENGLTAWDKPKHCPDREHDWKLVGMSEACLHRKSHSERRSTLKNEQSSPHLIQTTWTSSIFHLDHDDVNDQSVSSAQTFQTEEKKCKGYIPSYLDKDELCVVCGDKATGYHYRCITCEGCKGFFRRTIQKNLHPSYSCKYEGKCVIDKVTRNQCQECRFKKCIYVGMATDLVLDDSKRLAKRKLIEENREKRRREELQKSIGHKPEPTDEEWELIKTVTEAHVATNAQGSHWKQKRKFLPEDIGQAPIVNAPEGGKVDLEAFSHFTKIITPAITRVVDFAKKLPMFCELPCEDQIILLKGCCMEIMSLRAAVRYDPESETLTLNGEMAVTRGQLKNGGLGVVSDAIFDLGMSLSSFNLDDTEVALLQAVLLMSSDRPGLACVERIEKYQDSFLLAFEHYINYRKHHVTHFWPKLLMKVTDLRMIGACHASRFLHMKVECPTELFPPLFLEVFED
Summary of the method: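 TR-UAS-bla-GripTite HEK 293 cells in medium with 2% charcoal/dextran FBS, 0.1 mM NEAA and 1 mM sodium pyruvate were treated with titrated compounds for 18 hrs at 37 C. Beta-lactamase reporter was read with CCF4 dye (ex 405, em 460/530 nm); EC50 from Hill fits.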

[8] = qHTS assay for small molecule antagonists of retinoid X receptor alpha signaling (AID 588546; active means well fitted inhibition curve with a large enough effect in the signal ratio, with a control signal flat, not every such curve was filed as active; the % refers to the signal ratio;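 further: cells stimulated with 9-cis-retinoic acid as agonist; on the % scale 0 is the no-effect control and ±100 the full control effect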); conditions: HEK293T RXRa-UAS-bla, beta-lactamase ratio, antagonist mode; measured here: W530 green channel, cytotoxicity proxy
Summary of the method: (§1)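 Beta-lactamase reporter inhibition, read as CCF4 fluorescence ratio (ex 405, em 460/530 nm) after 2 h at RT. HEK293T UAS-bla cells, 2500/well, were stimulated with 9-cis-RA at 500 or 100 nM final alongside test compound for 18 h at 37 C.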

[9] = biological target: Retinoic acid receptor RXR-alpha (Homo sapiens) (UniProt P19793); test: as above; conditions: HEK293T RXRa-UAS-bla, beta-lactamase ratio, antagonist mode
Summary of the method: as §1

[10] = qHTS assay for small molecule activators of the p53 signaling pathway (AID 651743; active means well fitted activation curve with a large enough effect in the signal ratio, not every such curve was filed as active; the % refers to the signal ratio; further: series mostly up to about 92 µM; % of control where 0% means no effect); conditions: HCT-116 p53RE-bla, beta-lactamase FRET ratio, 16 h; activation: stronger effect = higher value
Summary of the method: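 Reporter: beta-lactamase driven by p53 response elements, stably integrated in HCT-116 cells. Cells seeded at 4,000/well, 5 h preincubation, compound (DMSO) 16 h at 37 C; B/G FRET substrate 2 h RT; fluorescence intensity read.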

[11] = biological target: Peroxisome proliferator-activated receptor alpha (Homo sapiens) (UniProt Q07869); test: qHTS assay for small molecule agonists of the peroxisome proliferator-activated receptor alpha (PPARalpha) signaling pathway (AID 651778; active means well fitted curve in the direction sought with a large enough effect; an effect the other way counts as inactive or inconclusive; further: % of control where 0% means no effect); conditions: PathHunter PPARalpha complementation, chemiluminescence, 6 h; max response: stronger effect = higher value
Chain of Peroxisome proliferator-activated receptor alpha (Homo sapiens) (Q07869 whole entry, looked up, the tested form may be a part): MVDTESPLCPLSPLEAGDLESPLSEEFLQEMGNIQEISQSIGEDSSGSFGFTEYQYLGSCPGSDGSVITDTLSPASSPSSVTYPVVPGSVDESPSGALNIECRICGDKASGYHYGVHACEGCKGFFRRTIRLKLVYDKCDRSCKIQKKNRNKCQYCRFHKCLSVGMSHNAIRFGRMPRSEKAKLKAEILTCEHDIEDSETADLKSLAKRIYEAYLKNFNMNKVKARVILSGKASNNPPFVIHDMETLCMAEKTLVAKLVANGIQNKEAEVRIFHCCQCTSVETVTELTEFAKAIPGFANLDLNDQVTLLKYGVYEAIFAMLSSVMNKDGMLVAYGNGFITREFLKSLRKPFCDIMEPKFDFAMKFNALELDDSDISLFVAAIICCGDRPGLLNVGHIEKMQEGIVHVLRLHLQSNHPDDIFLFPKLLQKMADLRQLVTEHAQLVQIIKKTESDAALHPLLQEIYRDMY
Summary of the method: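 Enzyme-fragment complementation assay in which ligand-bound PPARalpha translocates and forms an active enzyme that generates chemiluminescence. Cells were plated overnight, exposed to compound for 6 hr at 37 C, and then given detection reagent for 60 min at room temperature.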

[12] = qHTS assay for small molecule agonists of the antioxidant response element (ARE) signaling pathway measured by Nrf2-dependant transcriptional activity (AID 720636; active means well fitted curve in the direction sought with a large enough effect in the repeat runs; an effect the other way counts as inactive or inconclusive;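 further: HepG2 cells with an ARE-driven luciferase reporter; % of control where 0% means no effect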)
Summary of the method: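 In HepG2 cells engineered with an Nrf2-responsive luciferase gene, ARE induction was quantified as luminescence after 16 hr compound treatment at 37 C.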

[13] = qHTS assay for small molecule agonists of the antioxidant response element (ARE) signaling pathway measured by Nrf2-dependant transcriptional activity - cell viability counter screen (AID 720653; active means well fitted curve in the direction sought with a large enough effect in the repeat runs; an effect the other way counts as inactive or inconclusive; further: on the % scale 0 is the no-effect control and ±100 the full control effect); conditions: ARE-bla HepG2 viability, CellTiter-Glo ATP luminescence, 16 h; max response: stronger effect = lower value
Summary of the method: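 ARE-bla HepG2 cells treated with compounds for 16 h at 37C; this counter screen measures viability as intracellular ATP by CellTiter-Glo luminescence after 30 min at room temperature.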

[14] = qHTS assay for cell viability of HEK293 cells (AID 743288; active means well fitted curve in the direction sought with a large enough effect; an effect the other way counts as inactive or inconclusive; further: on the % scale 0 is the no-effect control and ±100 the full control effect; nearly all actives have a fitted effect of over 50% in size); conditions: ATP luminescence (CellTiter-Glo), 18 h; max response: stronger effect = lower value
Summary of the method: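 Readout is luciferase-coupled ATP content (CellTiter-Glo luminescence, 30 min room temperature) as a measure of metabolically competent cells. Parental HEK293 cells were plated 5 h or more before compound addition, then treated 18 h at 37 C.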

[15] = qHTS assay for cell viability of the p53RE-bla HCT-116 cell line (AID 743292; active means well fitted curve in the direction sought with a large enough effect; an effect the other way counts as inactive or inconclusive; further: on the % scale 0 is the no-effect control and ±100 the full control effect; nearly all actives have a fitted effect of over 55% in size)
Summary of the method: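 Intracellular ATP of p53RE-bla HCT-116 cells measured by luciferase luminescence following 16 h compound incubation at 37 C; DMSO-only wells served as vehicle controls.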

[16] = biological target: Nuclear receptor subfamily 1 group I member 2 (Rattus norvegicus) (UniProt Q9R1A7); test: qHTS assay for small molecule activators of the rat pregnane X receptor (rPXR) signaling pathway (AID 651751; call rule not given here; further: 0% is about no effect); conditions: rPXR reporter cells, luciferase (One-Glo), 24 h
Chain of Nuclear receptor subfamily 1 group I member 2 (Rattus norvegicus) (Q9R1A7 whole entry, looked up): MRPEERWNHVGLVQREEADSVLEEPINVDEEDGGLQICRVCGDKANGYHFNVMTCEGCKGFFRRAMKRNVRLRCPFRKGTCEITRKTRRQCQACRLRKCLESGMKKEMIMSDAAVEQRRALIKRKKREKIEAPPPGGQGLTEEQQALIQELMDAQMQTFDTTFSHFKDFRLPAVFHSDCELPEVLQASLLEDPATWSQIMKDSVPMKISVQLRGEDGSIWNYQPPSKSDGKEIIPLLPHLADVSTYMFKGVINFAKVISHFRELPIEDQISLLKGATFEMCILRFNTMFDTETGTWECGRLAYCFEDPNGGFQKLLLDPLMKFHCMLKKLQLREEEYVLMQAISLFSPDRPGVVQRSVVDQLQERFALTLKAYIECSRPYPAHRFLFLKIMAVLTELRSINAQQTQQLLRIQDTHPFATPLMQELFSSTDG

[17] = qHTS assay for small molecule activators of the human pregnane X receptor (PXR) signaling pathway (AID 720659; call rule not given here; further: 0% is about no effect)
[18] = qHTS assay for environmental chemicals that activate the Aryl hydrocarbon Receptor (AhR) signaling pathway (AID 651777; active means well fitted curve in the direction sought with a large enough effect; an effect the other way counts as inactive or inconclusive; further: % of control where 0% means no effect; nearly all actives have a fitted effect of over 15% in size); conditions: 1A2-DRE human hepatoma cells, luciferase, 24 h; activation: stronger effect = higher value
Summary of the method: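 Measured luciferase activity, read 30 min after One-Glo addition at room temperature, from human hepatoma cells bearing a dioxin response element–CYP1A2 promoter reporter and exposed to compound for 24 hr at 37 C.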

[19] = biological target: Vitamin D3 receptor (Homo sapiens) (UniProt P11473); test: qHTS assay for small molecule antagonists of vitamin D receptor signaling (AID 588541);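 further: receptor activated by calcitriol during compound treatment; series mostly up to about 77 µM; on the % scale 0 is the no-effect control and ±100 the full control effect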
Summary of the method: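 VDR-UAS-bla HEK293T cells in 2% charcoal-stripped FBS were stimulated with 1-alpha,25-dihydroxyvitamin D3 (3 nM final) plus compound for 16 h at 37 C. The beta-lactamase CCF4 readout was normalized to 50 nM agonist and DMSO, and Hill fits gave IC50.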

[20] = biological target: Thyroid hormone receptor beta (Homo sapiens) (UniProt P10828); test: qHTS assay for small molecule antagonists of thyroid hormone receptor beta signaling (AID 588547; active means well fitted inhibition curve with a large enough effect in the signal ratio, with a control signal flat, not every such curve was filed as active; the % refers to the signal ratio); conditions: TR-UAS-bla HEK293, beta-lactamase ratio, antagonist mode, 18 h
Summary of the method: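 TR-UAS-bla GripTite HEK293 cells in 2% charcoal/dextran FBS medium; compounds 0.59 nM to 92 uM with T3 at 0.4nM final, 18 h at 37 C. Beta-lactamase read by CCF4 fluorescence (460/530 nm); Hill fits gave IC50 and efficacy.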

C[Si]1(C)O[Si](C)(C)O[Si](C)(C)O[Si](C)(C)O[Si](C)(C)O1
-18.1%: max response [5]
5.15%: max response [3]
inactive: Potency [1] | Potency [2] | outcome [4] | Potency [6] | Potency [7] | max response [9] 2.84% | activation [10] 1.25% | max response [11] -3.04% | Potency [12] | max response [13] -13.9% | max response [14] -11.9% | Potency [15] | max response [16] -3.44% | outcome [17]
-10.4%: max response [8]

CC(C)OB(OC(C)C)OC(C)C
-7.32%: max response [8]
inactive: Potency [1] | Potency [2] | outcome [4] | Potency [6] | max response [9] 0.387% | activation [10] 0.574% | activation [18] 9.09% | max response [11] -0.0686% | Potency [12] | max response [13] -7.65% | max response [14] -7.12% | Potency [15] | max response [16] 0.348% | outcome [17]
-15.5%: max response [5]

O=[N+]([O-])C(CO)(CO)CO
-5.31%: max response [8]
inactive: Potency [1] | Potency [2] | Potency [19] | outcome [4] | Potency [6] | Potency [7] | max response [9] 4.16% | activation [10] 7.94% | activation [18] -1.19% | max response [11] -3.92% | Potency [12] | max response [13] -10% | max response [14] -13.7% | Potency [15] | max response [16] 0.128% | outcome [17]
26.9%: max response [3]
-11.5%: max response [5]

CC/C=C\CCOC(=O)c1ccccc1O
-19.1%: max response [3]
inactive: Potency [1] | Potency [19] | outcome [4] | Potency [6] | Potency [7] | max response [9] 0.792% | activity change % (negative = inhibition) [20] 0.0454% | activation [10] -5.63% | max response [11] 0.589% | Potency [12] | max response [13] 6.72% | max response [14] 0.746% | Potency [15] | max response [16] 5.21% | outcome [17]
-9.64%: max response [5]
active: Potency [2] 25.1 µM
-7.38%: max response [8]

C=CC(=O)NC(C)(C)CS(=O)(=O)O
6.06% and 6.67%: max response [8]
inactive: Potency [1] | Potency [2] | Potency [19] | outcome [4] | Potency [6] | max response [9] -8.43% and -30.3% | activity change % (negative = inhibition) [20] 13.1% and 23.4% | activation [10] 2.63% and -4% | activation [18] 1.15% and -0.952% | max response [11] 2.58% and -1.53% | Potency [12] | max response [13] -6.76% and -9.12% | max response [14] -20.6% and -8.34% | Potency [15] | max response [16] -5.7% and -3.87% | outcome [17]
-14.1% and -12.4%: max response [5]
15.1% and -58.6%: max response [3]

OC1CCCCCCCCCCC1
inactive: Potency [1] | Potency [2] | Potency [6] | Potency [7] | max response [9] -4.46% | activation [10] 4.17% | activation [18] 1.93% | Potency [12] | max response [13] 3.88% | Potency [15] | max response [16] -3.86% | outcome [17]
10.2%: max response [5]
17.8%: max response [3]
-1.99%: max response [8]
